Measurements from PubChem BioAssay (NCATS).
Results filed as inconclusive are left out. For some assays here: Entries with a potency or affinity are not part of this list. Active and inactive are the calls of the source. Starred links: 1 amine or outer side, 2 acyl side, 3 side chain; linkers in the order of their positions; H or OH if unused. Positions of bridges follow the written chain, without caps; N, C: chain ends. Non-standard residues stand in square brackets, D forms with d. Residues, ends and D or L forms follow the SMILES beside them. ξ: configuration not given here. *: point of attachment. ΔAla(3-NHCONH2) = NC(=O)NC=C(N)C(=O)O; X1 = NC1=NCCC(C(N[*:1])C(=O)[*:2])N1; ξβ3hOrn = NCCCC(N)CC(=O)*; Dap = NC[CH](N)C(=O)O

Assays:
[1] = Ebola virus entry assay, blue channel fluorescence
[2] = Ebola virus entry assay, reporter ratio channel; AC50: Channel type: primary unless noted; outcome: Channel type: primary unless noted
[3] = Ebola virus entry assay, blue channel (ratio component)
[4] = Ebola virus entry reporter assay, green channel fluorescence
[5] = Ebola virus entry cell assay, ratio channel
[6] = High-throughput drug toxicity screening in the BPDCN cell line Gen2.2 (AID 1224824); settings: Gen2.2 BPDCN cells; at 45.8 µM (top of the series);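 further: cells exposed to compounds for 48 h before reading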
Procedure, shortened: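 Gen2.2 cells (500/well) in phenol red-free RPMI with 10% FBS were exposed to compounds for 48 h at 37 °C, 5% CO2. Viability was read by CellTiter-Glo luminescence and normalized to DMSO (100%) and 9.2 uM bortezomib (0%).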

[7] = High-throughput drug toxicity screening in the BPDCN cell line Cal-1 (AID 1224825); settings: Cal-1 BPDCN cell viability, qHTS; at 45.8 µM (top of the series)
Procedure, shortened: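 500 Cal-1 cells/well, RPMI + glutamine + 10% FBS (phenol red-free); cpd added by pin tool; 48 h, 37C, 5% CO2; CTG 15 min RT, lumi read. Normalised: DMSO 100%, bortezomib 9.2 uM 0%.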

[8] = qHTS assay for measurement of the activity of small molecule inhibitors on Zika virus induced Caspase-3 activity in human iPSC derived neural progenitor cells (hNPCs) (AID 1224857; active means well fitted curve in the direction sought with a large enough effect; an effect the other way counts as inactive or inconclusive; further: nearly all actives have a fitted effect of over 65% in size); settings: hNPCs ZIKV-induced caspase-3/7, Caspase-Glo luminescence, 6 h; series mostly up to 45.7 µM
Procedure, shortened: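 In medium with heparin 2 ug/ml and cyclopamine 2 uM, hNPCs (350 cells/well) received compound for one hour and then Zika virus at 2 FFU/cell; caspase activity was measured by Caspase-Glo 3/7 luminescence 6 h post-infection.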

[9] = qHTS assay for measurement of the activity of small molecule inhibitors on Zika virus induced Caspase-3 activity in human astrocytoma cells (AID 1224859; active means well fitted curve in the direction sought with a large enough effect; an effect the other way counts as inactive or inconclusive); settings: SNB-19 ZIKV-induced caspase-3/7, luminescence, 6 h; series mostly up to 45.7 µM
Procedure, shortened: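 A cell-based luminescent caspase-3/7 assay used SNB-19 cells infected with ZIKV (2 FFU/cell) for 6 h following 1 h compound pretreatment.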

[10] = qHTS Screen of the MIPE 4.0 Collection Against Ewings Sarcoma (RDES) (AID 1259252; active means well fitted curve in the direction sought with a large enough effect; an effect the other way counts as inactive or inconclusive; further: nearly all actives have a fitted effect of over 35% in size); settings: RD-ES Ewing sarcoma viability, CellTiter-Glo, 48 h; series mostly up to 45.8 µM
Procedure, shortened: (§1)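 After a 4 h attachment period in RPMI/5% FBS, cells were pin-dosed with test compounds; DMSO served as negative and 9.2 uM bortezomib (final) as positive control. Luminescent CellTiter-Glo signal at 48 h defined viability.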

[11] = qHTS Screen of the MIPE 4.0 Collection Against Ewings Sarcoma (EW8) (AID 1259255; active means well fitted curve in the direction sought with a large enough effect; an effect the other way counts as inactive or inconclusive; further: nearly all actives have a fitted effect of over 35% in size; further: potency means the concentration at half of the fitted maximal effect); settings: EW8 Ewing sarcoma viability, CellTiter-Glo, 48 h; series mostly up to 45.8 µM
Procedure, shortened: as §1

[12] = qHTS Screen of the MIPE 4.0 Collection Against Ewings Sarcoma (TC32) (AID 1259256; active means well fitted curve in the direction sought with a large enough effect; an effect the other way counts as inactive or inconclusive; further: nearly all actives have a fitted effect of over 45% in size); settings: TC32 Ewing sarcoma viability, CellTiter-Glo, 48 h; series mostly up to 45.8 µM
Procedure, shortened: as §1

[13] = qHTS assay to identify small molecule inhibitors of chordoma cells - UCH-1 (AID 1259355; active means well fitted curve in the direction sought with a large enough effect; an effect the other way counts as inactive or inconclusive; further: nearly all actives have a fitted effect of over 55% in size); settings: UCH-1 chordoma viability, CellTiter-Glo, 48 h, combination; series mostly up to 46.1 µM
Procedure, shortened: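 Seed 800 cells per well; incubate overnight at 37 C, 5% CO2. Add test compounds (15 concentrations), then the auranofin–topoisomerase-agent combination. Incubate 48hr, add CellTiter-Glo, wait 30min, read luminescence.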

[14] = qHTS assay to identify small molecule inhibitors of chordoma cells - UCH-2 (AID 1259356; active means well fitted curve in the direction sought with a large enough effect; an effect the other way counts as inactive or inconclusive); settings: UCH-2 chordoma viability, CellTiter-Glo ATP luminescence, 48 h; series mostly up to 46.1 µM
[15] = Immunotoxin (HA22) sensitization/mitigation study. Vehicle arm (PBS) (AID 1159510); settings: cancer cells viability with PBS vehicle (HA22 study); series mostly up to 46.1 µM; further: potency means the concentration at half of the fitted maximal effect
[16] = Immunotoxin (SS1P) sensitization/mitigation study. Vehicle arm (DMEM) (AID 1159513); settings: cell viability with vehicle (DMEM); series mostly up to 46.1 µM; further: potency means the concentration at half of the fitted maximal effect

CCOC(=O)c1ncn2c1CN(C)C(=O)c1cc(F)ccc1-2
inactive: outcome [1] | outcome [2] | outcome [3] | outcome [4] | outcome [5]

NCCCC(N)CC(=O)NCC1NC(=O)C(CO)NC(=O)C(N)CNC(=O)C(C2CCN=C(N)N2)NC(=O)C(=CNC(N)=O)NC1=O (stereo not drawn) (H-[Dap]S[Dap](ξβ3hOrn)[ΔAla(3-NHCONH2)][X1]; lactam 1-C; configuration not given here)
inactive: outcome [1] | outcome [2] | outcome [3] | outcome [4] | outcome [5]

C#CCN(C)[C@H](C)Cc1ccccc1
105%: viability (% of control) [7]
inactive: outcome [1] | outcome [2] | outcome [3] | outcome [4] | outcome [5] | Potency [8] | outcome [9] | Potency [10] | Potency [11] | Potency [12] | Potency [13] | Potency [14]
160%: cell viability, % of control (lower = more cytotoxic) [6]

CCC1C(=O)OCC1Cc1cncn1C (stereo not drawn)
inactive: outcome [1] | outcome [2] | outcome [3] | outcome [4] | outcome [5] | Potency [8]

C[C@H]1[C@H](NC(=O)/C(=N/OC(C)(C)C(=O)O)c2csc(N)n2)C(=O)N1S(=O)(=O)O (stereo in doubt)
inactive: outcome [1] | outcome [2] | outcome [3] | outcome [4] | outcome [5]

OCCN1C[C@H](O)[C@@H](O)[C@H](O)[C@H]1CO
inactive: outcome [1] | outcome [2] | outcome [3] | outcome [4] | outcome [5]

CC1OC(C)OC(C)O1 (stereo not drawn)
inactive: outcome [1] | outcome [2] | outcome [3] | outcome [4] | outcome [5] | Potency [8] | outcome [9] | Potency [13] | Potency [14]

CC(=O)Nc1nnc(S(N)(=O)=O)s1
inactive: outcome [1] | outcome [2] | outcome [3] | outcome [4] | outcome [5]

O=C(CCCCCCC(=O)Nc1ccccc1)NO
inactive: outcome [1] | outcome [2] | outcome [3] | outcome [4] | outcome [5]
active: Potency [15] 0.0959 µM | Potency [16] 0.481 µM

CC(C)[N+](C)(CCOC(=O)C1c2ccccc2Oc2ccccc21)C(C)C
inactive: outcome [1] | outcome [2] | outcome [3] | outcome [4] | outcome [5]

C[C@]12C/C(=C/O)C(=O)C[C@@H]1CC[C@@H]1[C@@H]2CC[C@@]2(C)[C@H]1CC[C@]2(C)O
active: AC50 [2] 14.1 µM
inactive: outcome [1] | outcome [3] | outcome [4] | outcome [5] | Potency [8] | outcome [9] | Potency [13] | Potency [14]

CC(=O)O[C@@]12CO[C@@H]1C[C@H](O)[C@@]1(C)C(=O)[C@H](O)C3=C(C)[C@@H](OC(=O)[C@H](O)[C@@H](NC(=O)OC(C)(C)C)c4ccccc4)C[C@@](O)([C@@H](OC(=O)c4ccccc4)[C@H]21)C3(C)C
active: AC50 [2] 20 µM
inactive: outcome [1] | outcome [3] | outcome [4] | outcome [5] | Potency [15] | Potency [16]

CC(c1cc2ccccc2s1)N(O)C(N)=O (stereo not drawn)
inactive: outcome [1] | outcome [2] | outcome [3] | outcome [4] | outcome [5] | Potency [15] | Potency [16]

O=C(O)c1cn(C2CC2)c2cc(N3CCNCC3)c(F)cc2c1=O
inactive: outcome [1] | outcome [2] | outcome [3] | outcome [4] | outcome [5]

O=P1(NCCCl)OCCCN1CCCl (stereo not drawn)
49.3%: cell viability, % of control (lower = more cytotoxic) [6]
20.1%: viability (% of control) [7]
inactive: outcome [1] | outcome [2] | outcome [3] | outcome [4] | outcome [5] | Potency [8] | outcome [9] | Potency [12] | Potency [13] | Potency [14]
active: Potency [11] 20.9 µM

NCC(CC(=O)O)c1ccc(Cl)cc1 (stereo not drawn)
inactive: outcome [1] | outcome [2] | outcome [3] | outcome [4] | outcome [5] | Potency [8] | outcome [9] | Potency [13] | Potency [14]

CC(C)(C#N)c1cc(Cn2cncn2)cc(C(C)(C)C#N)c1
inactive: outcome [1] | outcome [2] | outcome [3] | outcome [4] | outcome [5]

CN/C(=C\[N+](=O)[O-])NCCSCc1ccc(CN(C)C)o1
inactive: outcome [1] | outcome [2] | outcome [3] | outcome [4] | outcome [5]

CN(C)CCc1c[nH]c2ccc(C[C@H]3COC(=O)N3)cc12
inactive: outcome [1] | outcome [2] | outcome [3] | outcome [5]

CC(C(=O)O)c1cccc(C(=O)c2ccccc2)c1 (stereo not drawn)
inactive: outcome [1] | outcome [2] | outcome [3] | outcome [5]

CN(CCOc1ccc(NS(C)(=O)=O)cc1)CCc1ccc(NS(C)(=O)=O)cc1
inactive: outcome [1] | outcome [2] | outcome [3] | outcome [5]

COC(=O)C(c1ccccc1Cl)N1CCc2sccc2C1 (stereo not drawn)
inactive: outcome [1] | outcome [2] | outcome [3] | outcome [5]

CC(=O)Oc1cc2c(s1)CCN(C(C(=O)C1CC1)c1ccccc1F)C2 (stereo not drawn)
inactive: outcome [1] | outcome [2] | outcome [3] | outcome [5]

COc1nc(N)nc2c1ncn2[C@@H]1O[C@H](CO)[C@@H](O)[C@@H]1O
inactive: outcome [1] | outcome [2] | outcome [3] | outcome [5]

Cc1nc2n(c(=O)c1CCN1CCC(c3noc4cc(F)ccc34)CC1)CCCC2
inactive: outcome [1] | outcome [2] | outcome [3] | outcome [5]

CC(=O)N(O)CCCCCNC(=O)CCC(=O)N(O)CCCCCNC(=O)CCC(=O)N(O)CCCCCN
inactive: outcome [1] | outcome [2] | outcome [3] | outcome [5]
